# Compound activity (PubChem)
# Cycloheximide cs = counter-screen hit for Shiga toxin inhibitors, cycloheximide | max response, % | 300,000 compounds, 12% hits | cell reporter, cycloheximide protein synthesis inhibition counterscreen | AID 2314; in the data active = max response mostly above about 13%, no sharp cut-off; inactive = mostly below about 14%; also: read at 38.3 µM for the half of the compounds with a filed dose
# Pf growth 48h = P. falciparum growth inhibition at 48 hours (one generation); P. falciparum luciferase growth in erythrocytes, 48 h; Potency, µM (series often up to 28.7 µM), usual class: inhibitors; 310,000 compounds, 5.9% hits; AID 504832
#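 Compounds are pin-transferred into medium, infected erythrocytes (2% hematocrit, 0.1% parasitemia final) are added, and plates sit one parasite generation at 37 C in 5% CO2. Detection reagent is then added and luminescence measured.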
# Shiga toxin inh = inhibitors of Shiga toxin in Vero cells; Vero cells, Shiga toxin protein synthesis inhibition reporter; inhibition, % at 38.7 µM; 290,000 compounds, 9.2% hits; in the data active = inhibition mostly above about 28%, no sharp cut-off; inactive = mostly below about 43%
# Pf growth 96h = inhibits malaria parasite growth, 96 h. P. falciparum luciferase reporter growth, 96 h. Potency, µM (titrated, usually from 28.7 µM), most hits filed as inhibitors. 320,000 compounds, 6.9% hits
#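 Readout is luminescence from an integrated firefly luciferase in P. falciparum. Red cells, 2% hematocrit and 0.05% parasitemia final, were cultured with compound through two parasite generations (96 hours) at 37 C, 5% CO2.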
# Sm TGR block = S. mansoni TGR enzyme inhibition; purified TGR, DTNB reduction, TNB absorbance 405 nm; Q962Y6; AID 485364; Potency, µM (series often up to 114 µM), usual class: inhibitors; 360,000 compounds, 3% hits; also: nearly all actives have a fitted effect of over 60% in size
#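 TGR 20 nM + NADPH 100 uM (dispensed conc.), cpd preinc 15 min RT; start with NADPH (500 uM addition) then DTNB (15 mM addition). Kinetic TNB absorbance, 405 nm filter. Four-parameter Hill fit across titration.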
# NS1 inh = inhibitors of influenza NS1 protein function. 270,000 compounds, 0.4% hits. AID 2326. Potency, µM (series often up to 46.1 µM); calls by dose curve; also: actives are rising curves; nearly all actives have a fitted effect of over 50% in size
#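 A cell-based growth assay was used: compounds that relieve NS1-induced slow growth of budding yeast raise OD600. Assay medium was yeast nitrogen base with ammonium sulphate and -URA supplement, pH 6.0, with 2% galactose.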
# A number is an active result; – = inactive; ? = inconclusive; · = not tested or not shown; + = active, no number; [ ] = remark or other dose. Shown are actives, neighbours in structure and some others; about 21% of the full set was active somewhere. Unless noted, calls follow the shape of the dose curve; as a rule, active = well fitted curve in the direction sought with a large enough effect; inconclusive = small, poorly fitted or top-dose-only effect, or another doubt; inactive = no such curve, though single readings can be large; an effect the other way counts as inactive or inconclusive.
SMILES,Cycloheximide cs,Pf growth 48h,Shiga toxin inh,Pf growth 96h,Sm TGR block,NS1 inh
O=C(OCC(=O)N1CCOCC1)c1ccccc1Cc1ccccc1,39,–,60,–,–,–
CN(C)c1cccc(C(=O)N2CCC(c3ccncc3)CC2)c1,·,·,·,·,–,·
O=C(N/N=C\c1ccccc1OCc1ccccc1)c1ccco1,32,8.3µM,40,?,–,–
COc1ccc(N2CCOCC2)c(NC(=O)c2ccc(Br)o2)c1,–,?,–,–,–,–
COc1ccc(CC(=O)Nc2ccccc2NC(=O)Cc2ccc(OC)cc2)cc1,–,6.6µM,–,–,–,–
O=C(Nc1ccc(F)cc1)N(CCCN1CCOCC1)Cc1cc2cc3c(cc2[nH]c1=O)OCCO3,37.2,10.4µM,–,–,–,–
O=C(CC1C(=O)NCCN1C(=O)Nc1ccccc1)Nc1ccc(F)cc1 (centres undefined),–,–,–,–,–,–
O=C(CCCN1C(=O)S/C(=C\C=C\c2ccccc2)C1=O)Nc1ccc(O)cc1,44,?,148,–,–,–
COc1ccc(CNC(=O)CCNC(=O)c2ccco2)cc1OC,·,–,·,–,–,·
COC(=O)CSc1nnc(-c2ccco2)n1Cc1ccco1,–,–,–,–,13µM,–
c1csc(-c2nnsc2-c2nc3ccccc3[nH]2)c1,–,–,–,?,–,–
COc1ccc(CCNC(=O)CCNC(=O)c2ccco2)cc1,–,–,–,–,–,–
Cc1cc(C(=O)CSc2ncccn2)c(C)n1-c1cccc(F)c1,86.3,–,100.3,–,–,–
CC(=O)c1ccc(N2CCN(S(=O)(=O)c3ccc4c(c3)CC(C)N4C(=O)C3CC3)CC2)cc1 (centres undefined),–,7.38µM,–,?,–,–
COc1cc2c(cc1OC)C(=O)N1[C@H]3c4cc(Cl)ccc4OC[C@@H]3[C@H](c3ccccc3)[C@]1(C)C(=O)N2,·,14.7µM,·,9.28µM,–,·
CCC(=O)N1CCc2cc(Br)cc(S(=O)(=O)CCC(=O)NCCc3ccc(Cl)cc3)c21,·,·,·,·,–,·
CCN(CC(=O)Nc1c(F)cccc1F)C(=O)c1ccc(N2CCOCC2)c([N+](=O)[O-])c1,·,–,·,?,44.7µM,·
CCc1c(O)nc(SCC(=O)N2CCOCC2)n(-c2ccccc2)c1=O,–,–,–,·,–,–
O=C(O)c1cc(N/N=C2/CC(c3ccccc3)Oc3ccccc32)ccc1Cl (centres undefined),40,–,54,–,?,–
CC(CCc1ccccc1)NC(=O)Cn1c(=O)nc(-c2ccccc2)c2cc(Cl)ccc21 (centres undefined),·,·,·,·,–,·
COC(=O)c1cc(NC(=O)CC2SC(=Nc3ccccc3)N(CCc3c[nH]c4ccccc34)C2=O)cc(C(=O)OC)c1 (centres undefined),–,13.1µM,–,1.65µM,–,–
CCOC(=O)CNC(=O)c1cnn2cccnc12,41.7,–,–,?,–,–
Cc1ccc(OCC(=O)Nc2ccc3c(c2)OC(F)(F)O3)c([N+](=O)[O-])n1,–,–,–,–,–,–
CC(C)(C)OC(=O)n1cc(/C=N/NC(=O)c2ccco2)c2ccccc21,37.4,–,68.4,–,–,–
COCCNC(=O)[C@@]1(C)C=C[C@@H](Cc2ccccc2)N1C(=O)c1ccccc1,21,?,28,–,?,–
SMILES,Cycloheximide cs,Pf growth 48h,Shiga toxin inh,Pf growth 96h,Sm TGR block,NS1 inh
O=C(C1CCCN1S(=O)(=O)c1cccc2nsnc12)N1CCCCC1 (centres undefined),–,–,–,–,–,–
CC1CCCCN1C(=O)C1CCN(S(=O)(=O)c2ccc(-n3cnnn3)cc2)CC1 (centres undefined),–,?,–,?,–,–
Cc1cc(C)cc(NC(=O)c2ncn(-c3ccccc3)n2)c1,·,·,·,·,–,·
CCN(Cc1ccncc1)Cc1cn[nH]c1-c1cc(OC)c(OC)c(OC)c1,–,?,–,9.28µM,–,–
CC(C)N=C(NS(=O)(=O)c1cccs1)c1ccccc1,–,–,–,13µM,–,–
O=[N+]([O-])c1cc(Br)c(Nc2ccccc2)c([N+](=O)[O-])c1,–,0.52µM,–,–,11µM,–
Cc1cccc(Cn2ccn(Cc3ccc(Cl)cc3)c(=O)c2=O)c1,·,·,·,·,–,·
Cc1ccc(S(=O)(=O)Cn2nnnc2C(c2ccccc2)N2CCN(c3ncccn3)CC2)cc1 (centres undefined),–,9.3µM,–,–,–,–
CCN(CC)C(=O)COC(=O)c1ccc(C)c(NC(=O)c2ccco2)c1,–,–,–,–,?,·
CCOC(=O)C1CCCCN1Cc1cccc(OC)c1OC (centres undefined),–,·,–,–,–,–
Cc1cc(C(=O)COC(=O)Cc2n[nH]c(=O)c3ccccc23)c(C)n1-c1ccc2c(c1)OCCO2,–,–,–,?,–,–
CCc1ccc(NC(=O)/C(C#N)=C/c2cc3ccc(C)cc3nc2N2CCOCC2)cc1,–,–,–,–,–,–
CC(NC(=O)c1ccccc1F)c1nnc(SCC(=O)NC2CCCC2)n1C (centres undefined),–,–,–,–,–,–
CC(CC(=O)Nc1ccc(F)cc1)S(=O)(=O)c1cc2c3c(c1)CCN3C(=O)CC2 (centres undefined),·,·,·,·,–,·
CC(C)NS(=O)(=O)c1cc(F)ccc1CN1C(=O)c2cccnc2C1=O,–,–,–,2.1µM,–,–
CCN(C)C(=O)Oc1cccc([C@H](C)N(C)C)c1,·,–,·,–,·,·
Cc1ccc(Cl)cc1NC(=O)Nc1nnc(N2CCCC(C)C2)s1 (centres undefined),·,·,·,·,–,·
CC12CCC=CC1C(c1ccc(/C=C/c3ccccc3)cc1F)N(Cc1ccccc1)C2=O (centres undefined),–,·,–,·,·,·
CCn1c(Cc2ccccc2)nnc1SCC(=O)Nc1ccccc1O,–,–[5.75 µM],–,–,–,·
CC(SCc1cn2cc(Cl)ccc2n1)C(=O)O (centres undefined),–,–,–,–,–,–
COc1cc(C(=O)O)cc(NC(=O)c2ccco2)c1OC,–,–,–,–,–,–
Cc1c(C(=O)N2CCOCC2)cc(C(C)(C)C)n1-c1ccccc1,–,9.28µM,–,9.28µM,?,–
Cc1cccc(C)c1OCC(=O)N/N=C/C=C/c1ccco1,–,–,–,–,15.8µM,·
COc1ccc2oc(C)c(C(=O)c3ccc(C)cc3)c2c1,22,–,36,–,–,–
COc1ccc(OC)c(CCNC(=O)c2ccc(CS(=O)Cc3cccc(Cl)c3)o2)c1 (centres undefined),–,?,–,4.15µM,–,–
SMILES,Cycloheximide cs,Pf growth 48h,Shiga toxin inh,Pf growth 96h,Sm TGR block,NS1 inh
Cc1ccc(N)cc1O,·,?,·,?,6.3µM,·
O=C(Nc1cccc2cccnc12)c1ccc(Cl)cc1,36.7,–,45.1,–,–,–
Cc1cc(C)n(-c2ccnc3cc(Cl)ccc23)n1,18,–,–,–,–,–
CCCOc1ccc(-c2cn3ccccc3n2)cc1[N+](=O)[O-],134.3,–,+,–,–,–
Cc1ccc2[nH]c(O)c(N=O)c2c1,–,?,–,–,–,–
Cc1cccc(N(C)C(=O)C2CCN(S(=O)(=O)c3cccc4nonc34)CC2)c1,·,·,·,·,–,·
CNC(=O)c1sc(-c2cccs2)nc1C,35.9,–,–,–,–,·
Cc1ccc(C)c(COC(=O)c2cccc(S(=O)(=O)N3CCCC3)c2)c1,·,?,·,–,–,·
CCCC(=O)NC(=S)Nc1cccc(C(C)=O)c1,–,–,–,–,–,–
CCc1ccccc1OCC(=O)Nc1ccc(S(=O)(=O)Nc2nc(C)cc(C)n2)cc1,·,·,·,·,–,·
COc1ccc(NC(=O)c2sc3nc4n(c(=O)c3c2C)CCC4)cc1Cl,·,·,·,·,–,·
